Drawing on PubChem BioAssay, this text covers composite z-score for ten molecules.

SMILES strings stand for the structures.

A short description of the experiment: probe aNog binding to arrayed compounds – biochemical, biotinylated probe, 635/667 nm fluorescence, primary screen (AID 1115).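 Note: probe is biotinylated aNog protein used at 0.15 µg/mL for 1 h at 4 C; z-score combines 667 nm fluorescence of each spot with its signal to noise.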 The conditions noted are these: small-molecule microarray, higher = more signal.
In the case of `CC(C)C[C@@H]1NC(=O)[C@H]2C[C@@H](C(=O)NCCCCCNC(=O)CS)[C@@H](c3cccc(OCCO)c3)N2C1=O`, the composite z-score is -0.0428.
`COc1ccc(C#Cc2ccc3c(c2)[C@]2(C(=O)N3)[C@H](c3ccc(O)cc3)N3[C@H](c4ccccc4)[C@H](c4ccccc4)OC(=O)[C@H]3[C@@H]2C(=O)NC[C@H](O)c2ccccc2)cc1` showed a composite z-score of 0.305.
`O=C1OCC=C[C@H]2OC34C=CCN(c5ccc(Cl)cc5)C(=O)[C@H]3N(CCCCCCO)C(=O)[C@@H]4[C@@H]12` (stereo not given in full) gave a composite z-score of 0.46.
In the case of `C=CCOC(=O)[C@H]1[C@@H]2C(=O)O[C@@H](c3ccccc3)[C@@H](c3ccccc3)N2[C@@H](c2ccc(OCCOC(=O)[C@@H]3C[C@@H]4C(=O)N5CCC[C@H]5C(=O)N4[C@@H]3c3ccc(O)cc3)cc2)[C@]12C(=O)Nc1ccccc12`, the composite z-score was -0.467.
The molecule `CCCC[C@H]1OB(O)C[C@H]2C1=C(C)C[C@H]1C(=O)N(Cc3ccccc3)C(=O)[C@H]12` yielded a composite z-score of -0.351.
The figure for `CCCC[C@@H]1C[C@H]1[C@@H](NC(=O)c1ccc(-c2ccccc2)cc1)c1ccc(-c2ccccc2)cc1` is -0.435; for `COCC(=C=CC[C@@H](O)c1ccc(CO)o1)CCO` it is -0.387.
The figure for `Cc1ccc(S[C@]2(C(=O)NCc3ccccc3)CC(=O)N(Cc3ccccc3Cl)[C@@H]2c2ccc(CO)cc2I)cc1` is -0.581.
Consider `CC=CC(O)C1C=CC2C(=O)N(c3ccccc3)C(=O)C2N1Nc1ccc(C(C)C)cc1` (stereo not given), for which the composite z-score is 1.65.
Then `COCCOC(=O)N1C(=O)[C@@]2(c3ccccc31)[C@H](C(=O)NC[C@H](O)c1ccccc1)[C@H]1C(=O)O[C@H](c3ccccc3)[C@H](c3ccccc3)N1[C@@H]2c1ccc(OCCO)cc1`, with -0.466.
